SMILES strings stand for the structures. Values joined by “and” are separate entries in the source; they are usually repeats but may differ in a detail not shown here. Equal entries are not always repeated. The source holds several records for some structures; these can differ, active in one and inactive in another. Active and inactive are the calls of the source. Rule for the calls: active = hit-call score of the fitted dose curve at least 0.9, where 1 is the maximum; inactive = score below 0.9.

What all share (settings): primary human HUVEC with PBMC; actives raise or lower the signal
Read-out in assay [1]: Monocyte Chemoattractant Protein-1 (MCP1), CCL2 (gene 6347)
The assay can be described thus: BSK_LPS_MCP1: BioMAP Diversity Plus: LPS Assay for Monocyte Chemoattractant Protein-1 (MCP1) Biomarker Activity (AID 2283081).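 For AC50: co-culture stimulated with LPS; secreted MCP-1 protein quantified by ELISA in culture supernatant.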 An outline of the steps: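 HUVEC plus PBMC co-culture (human primary cells, LPS system) exposed to test chemical for 24 h; MCP-1 measured by ELISA. Bidirectional curve fitting against DMSO baseline; parallel SRB total-protein staining flags overt cytotoxicity.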

A short description of assay [2]: BSK_LPS_PGE2: BioMAP Diversity Plus: LPS Assay for Prostaglandin E2 (PGE2) Biomarker Activity (AID 2283082).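 For AC50: secreted prostaglandin E2 measured by ELISA in LPS-stimulated co-culture.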 Summed up: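 Primary human endothelial cells and blood mononuclear cells, co-cultured with LPS, receive test chemical; PGE2 ELISA follows at 24 h, with SRB-stained parallel cultures flagging cytotoxicity.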
Read-out in assay [3]: Macrophage colony-stimulating factor (MCSF), CSF1 (gene 1435)
Briefly: BSK_LPS_MCSF: BioMAP Diversity Plus: LPS Assay for Macrophage colony-stimulating factor (MCSF) Biomarker Activity (AID 2283083). Summed up: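 Human umbilical vein endothelial cells co-cultured with peripheral blood mononuclear cells were exposed to compound for 24 h. M-CSF levels were measured by ELISA, and bidirectional curve fitting used DMSO as the negative control and baseline.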

Read-out in assay [4]: Tissue Factor, F3 (gene 2152)
The assay can be described thus: BSK_LPS_TissueFactor: BioMAP Diversity Plus: LPS Assay for Tissue Factor Biomarker Activity (AID 2283084). An outline of the steps:
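Human umbilical vein endothelial cells co-cultured with peripheral blood mononuclear cells were dosed and stimulated with LPS. Cell-surface CD142 was quantified by ELISA at 24 h. Activity was fitted bidirectionally against DMSO baseline.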

Read-out in assay [5]: Tumor necrosis factor (Homo sapiens) (UniProt P01375)
Briefly: BSK_LPS_TNFa: BioMAP Diversity Plus: LPS Assay for Tumour Necrosis Factor alpha (TNFa) Biomarker Activity (AID 2283085). An outline of the steps: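 ELISA-based TNFa endpoint in a human endothelial–PBMC co-culture sampled 24 h post-exposure. Curves were fitted in both directions using DMSO as baseline of activity.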

Read-out in assay [6]: Vascular cell adhesion molecule 1 (VCAM1), VCAM1 (gene 7412)
The assay can be described thus: BSK_LPS_VCAM1: BioMAP Diversity Plus: LPS Assay for Vascular cell adhesion molecule 1 (VCAM1) Biomarker Activity (AID 2283086). An outline of the steps: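 Measured by ELISA: VCAM-1 in LPS-activated HUVEC/PBMC co-cultures 24 h after treatment. Values reflect bidirectional fitting with DMSO as baseline.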

Read-out in assay [7]: CD38, CD38 (gene 952)
Briefly: BSK_SAg_CD38: BioMAP Diversity Plus: SAg Assay for CD38 Biomarker Activity (AID 2283087). An outline of the steps: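 Measures CD38 on a human endothelial/PBMC co-culture driven by SEB and TSST-1, 24 h after compound exposure, using ELISA with fluorescence detection; DMSO defines baseline for bidirectional curve fitting.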

Read-out in assay [8]: CD40, CD40 (gene 958)
Briefly: BSK_SAg_CD40: BioMAP Diversity Plus: SAg Assay for CD40 Biomarker Activity (AID 2283088). Summed up: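 Human umbilical vein endothelial cells co-cultured with PBMC; CD40 levels measured by ELISA with fluorescence read-out 24 h after chemical dosing. Gain or loss of signal fitted bidirectionally against DMSO baseline.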

Read-out in assay [9]: CD69, CD69 (gene 969)
Briefly: BSK_SAg_CD69: BioMAP Diversity Plus: SAg Assay for CD69 Biomarker Activity (AID 2283089).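 For AC50: cell surface CD69 protein quantified by ELISA with fluorescence detection.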 Summed up:
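Values derive from bidirectional fitting relative to DMSO vehicle. Cells: umbilical vein endothelium plus peripheral blood mononuclear cells, treated 24 h before fluorescent ELISA for CD69.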

Read-out in assay [10]: Monocyte Chemoattractant Protein-1 (MCP1), CCL2 (gene 6347)
The assay can be described thus: BSK_SAg_MCP1: BioMAP Diversity Plus: SAg Assay for Monocyte Chemoattractant Protein-1 (MCP1) Biomarker Activity (AID 2283090). An outline of the steps:
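Values derive from bidirectional fitting of ELISA-measured MCP1 against DMSO controls. Readings were taken 24 h after dosing human vascular endothelial cells co-cultured with peripheral blood mononuclear cells under superantigen stimulation.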

Chain of Tumor necrosis factor (Homo sapiens) (P01375 whole entry, looked up): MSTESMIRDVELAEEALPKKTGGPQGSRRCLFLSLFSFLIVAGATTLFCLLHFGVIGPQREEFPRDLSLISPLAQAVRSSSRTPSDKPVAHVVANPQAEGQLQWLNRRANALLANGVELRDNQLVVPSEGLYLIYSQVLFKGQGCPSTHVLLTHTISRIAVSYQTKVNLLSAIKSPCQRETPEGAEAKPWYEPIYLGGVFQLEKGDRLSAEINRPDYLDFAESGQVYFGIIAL

For the compound `CCOC(=O)CC(=O)C(F)(F)C(F)(F)F`, the outcome in [1], in assay [2], in assay [3], in [4], in [5] and in [6] was inactive. For the same compound, the result in assay [7], in assay [8], in assay [9] and in assay [10] was inactive.
`FC(F)(F)C(F)(F)C(F)(F)C(F)(F)C(F)(F)C(F)(F)CC[Si](Cl)(Cl)Cl`: the half-maximal activity concentration (AC50) in assay [1] was 0.219 µM (active). Also, the result in assay [1], in [2], in assay [3], in [4], in [6] and in [7] was inactive. The outcome in assay [8], in assay [9] and in assay [10] was inactive.
For `FC(F)(F)C(F)(F)C(F)(F)CC1CO1` (stereo not given), the result in assay [1], in assay [2], in assay [3], in [4], in assay [6] and in assay [7] was inactive. Further, the result in assay [8], in assay [9] and in assay [10] was inactive.
As for `Cc1cc(C)c(O)c(C(C)(C)C)c1`, the AC50 in [1] was 36.7 µM (active); in [3], 34.4 µM (active); in assay [4] it was 30.8 µM (active); in assay [6], 31.3 µM (active); in assay [7], 32.5 µM (active); in [8], 30.5 µM (active). For the same compound, the half-maximal activity concentration (AC50) in assay [9] is 31.5 µM (active); in assay [10], 30.8 µM (active). Besides, in assay [2], the result was inactive.
Regarding `Cc1cnccn1`, the outcome in [1], in assay [2], in assay [3], in assay [4], in assay [6] and in assay [7] was inactive. The result in assay [8], in assay [9] and in assay [10] was inactive.
`O=C(O)CCC(F)(F)C(F)(F)C(F)(F)F`: the outcome in assay [1], in [2], in [3], in [4], in assay [6] and in [7] was inactive. Moreover, the outcome in assay [8] and in assay [10] was inactive.
As to `CNS(=O)(=O)C(F)(F)C(F)(F)C(F)(F)C(F)(F)C(F)(F)C(F)(F)C(F)(F)C(F)(F)F`, the result in assay [1], in assay [2], in assay [3], in assay [4], in [6] and in assay [7] was inactive. For the same compound, the outcome in assay [8], in assay [9] and in [10] was inactive.
For `O=C(O)CCC(F)(F)C(F)(F)C(F)(F)C(F)(F)C(F)(F)C(F)(F)C(F)(F)F`, the result in [1], in assay [2], in [3], in assay [4], in assay [6] and in assay [7] was inactive. In addition, the result in assay [8] and in [10] was inactive.
Regarding `O=C(O)C(F)(F)C(F)(F)C(F)(F)OC(F)(C(F)(F)F)C(F)(F)F`, the result in assay [1], in assay [2], in assay [3], in assay [4], in assay [6] and in [7] was inactive. Also, the outcome in assay [8] and in [10] was inactive.
For `O=C(O)C(F)(F)OC(F)(F)C(F)(F)OC(F)(F)C(F)(F)OC(F)(F)F`, the result in assay [1], in assay [2], in [3], in assay [4], in assay [6] and in assay [7] was inactive. In addition, the outcome in [8], in assay [9] and in assay [10] was inactive.
`NC(=O)C(F)(F)C(F)(F)C(F)(F)F`: the result in assay [1], in [2], in [3], in assay [4], in assay [6] and in assay [7] was inactive. For the same compound, the result in [8], in [9] and in assay [10] was inactive.
Turning to `CC1=CC2C3C=CC(C3)C2C1C` (stereo not given), the result in assay [1], in [2], in assay [3], in [4], in [6] and in assay [7] was inactive. Also, the outcome in [8], in assay [9] and in [10] was inactive.
Consider `CC(C)CCCC(C)CCO` (stereo not given), for which the outcome in assay [1], in assay [2], in assay [3], in assay [4], in assay [6] and in assay [7] was inactive. The outcome in assay [8], in assay [9] and in assay [10] was inactive.
As for `O=C1C=CC(=O)N1c1ccc(Cc2ccc(N3C(=O)C=CC3=O)cc2)cc1`, the concentration at half-maximal activity (AC50) in assay [1] was 14.9 µM (active); in [2], 5.34 µM (active); in assay [3], 10 µM (active); in assay [4], 5.57 µM (active); in assay [6], 11.1 µM (active); in assay [7] it was 5.71 µM (active). The AC50 in assay [8] is 12.1 µM (active); in [9], 6.1 µM (active); in assay [10], 6.98 µM (active).
As to `OCC(F)(F)C(F)(F)C(F)(F)CO`, the result in assay [1], in assay [2], in assay [3], in [4], in [6] and in [7] was inactive. For the same compound, the outcome in assay [8] and in assay [10] was inactive.
For `OCCCC(F)(F)C(F)(F)C(F)(F)C(F)(F)C(F)(F)C(F)(F)C(F)(F)C(F)(F)F`, the AC50 was 29.9 µM (active) and 44.8 µM (active) in [1]; 44.2 µM (active) and 22.5 µM (active) in assay [3]; 39.3 µM (active) and 23.2 µM (active) in assay [4]; 41.4 µM (active) and 23.6 µM (active) in assay [6]; 44.8 µM (active) and 26 µM (active) in assay [7]; 43.8 µM (active) and 45.5 µM (active) in assay [8]. Besides, the concentration at half-maximal activity (AC50) in assay [9] was 45.5 µM (active) and 46.7 µM (active); in assay [10] it was 23.2 µM (active) and 51.9 µM (active). In addition, in assay [2], the outcome was inactive.
On to `OCC(F)(F)C(F)(F)C(F)(F)C(F)(F)C(F)(F)C(F)(F)C(F)(F)C(F)(F)CO`, for which the result in assay [1], in assay [2], in assay [3], in [4], in assay [6] and in assay [7] was inactive. The result in assay [8] and in assay [10] was inactive.

The record behind these values is PubChem BioAssay (EPA / NIEHS).
